Source: PubChem BioAssay (National Center for Advancing Translational Sciences (NCATS))
HPGD block – blocks human HPGD enzyme activity; P15428; purified HPGD, NADH fluorescence kinetic, PGE2 substrate; hit rate 4.3% among 150,000; Potency, µM, for the others: at the highest dose activity change, negative = inhibition, actives largely listed as inhibitors; further: on the % scale 0 is the no-effect control and ±100 the full control effect
Target sequence (P15428 whole entry, looked up): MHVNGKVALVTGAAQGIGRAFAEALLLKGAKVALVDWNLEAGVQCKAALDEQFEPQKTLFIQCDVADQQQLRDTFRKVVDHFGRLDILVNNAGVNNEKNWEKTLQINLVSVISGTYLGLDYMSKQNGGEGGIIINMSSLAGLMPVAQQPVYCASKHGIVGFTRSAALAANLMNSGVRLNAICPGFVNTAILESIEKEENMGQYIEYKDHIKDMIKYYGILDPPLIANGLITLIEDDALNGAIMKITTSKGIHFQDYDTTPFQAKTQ
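20 nM HPGD preincubated 15 min at room temperature with compound in 50 mM Tris-HCl pH 8, 0.01% Tween 20. Started with 1 mM NAD+ and 30 uM prostaglandin E2; NADH fluorescence (360/450 nm) read 5 times over 30-s intervals, last minus first.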
HTT cytoprotect – cytoprotection in Huntington HTT-Q103 PC12 cell model; PC12 HTT-Q103 induced, cytoprotection, ATP luminescence, 40 h; Potency, µM (highest dose often 56.4 µM), for inactives: cytoprotection (ATP increase), most hits filed as activators; hit rate 0.14% among 230,000; AID 1471; active means well fitted curve in the direction sought with a large enough effect; inconclusive means small, poorly fitted or top-dose-only effect, or another doubt; inactive means no such curve, though single readings can be large; an effect the other way counts as inactive or inconclusive; further: % of control where 0% means no effect; nearly all actives have a fitted effect of over 45% in size
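Compounds were screened for protection of PC12 cells against cell death after tebufenozide induction (100 nM final) of mutant Huntingtin exon 1 (Q103) fused to GFP.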
HttQ103 aggreg – reduces HttQ103-GFP aggregates in PC12 cells; Potency, µM (titrated, usually from 46.1 µM), inactives show at the top dose activity change, negative = inhibition, hits mostly inhibitors; PC12 HttQ103-GFP aggregates, Acumen cytometry, 40 h; hit rate 1.1% among 220,000; active means well fitted curve in the direction sought with a large enough effect; inconclusive means small, poorly fitted or top-dose-only effect, or another doubt; inactive means no such curve, though single readings can be large; an effect the other way counts as inactive or inconclusive; further: on the % scale 0 is the no-effect control and ±100 the full control effect; nearly all actives have a fitted effect of over 60% in size
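Multiplexed with ATP-based cell death, this channel scores GFP aggregates in PC12 cells expressing inducible HTTex1-Q103-GFP. Induction used 100 nM tebufenozide; compounds were tested in concentration series.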
ALDH1A1 block – blocks purified human ALDH1A1 activity. Potency, µM (doses to about 75.3 µM), for inactives: at the highest dose activity, negative = inhibition, hits mostly inhibitors. hit rate 7.3% among 220,000. Purified ALDH1A1, NADH fluorescence, propionaldehyde substrate;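 further: plate controls were no enzyme wells and a reference inhibitor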
JMJD2E inh – JMJD2E (human) inhibition; B2RXH2; JMJD2E catalytic domain, FDH-coupled NADH fluorescence (FDH is formaldehyde dehydrogenase); Potency, µM (highest dose often 57.1 µM), without a hit: at the highest dose activity change, negative = inhibition, actives largely listed as inhibitors; hit rate 1.6% among 230,000;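 further: 0% = wells with enzyme and -100% = buffer wells without enzyme; nearly all actives have a fitted effect of over 50% in size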
Target sequence (B2RXH2 1-337 limits assumed): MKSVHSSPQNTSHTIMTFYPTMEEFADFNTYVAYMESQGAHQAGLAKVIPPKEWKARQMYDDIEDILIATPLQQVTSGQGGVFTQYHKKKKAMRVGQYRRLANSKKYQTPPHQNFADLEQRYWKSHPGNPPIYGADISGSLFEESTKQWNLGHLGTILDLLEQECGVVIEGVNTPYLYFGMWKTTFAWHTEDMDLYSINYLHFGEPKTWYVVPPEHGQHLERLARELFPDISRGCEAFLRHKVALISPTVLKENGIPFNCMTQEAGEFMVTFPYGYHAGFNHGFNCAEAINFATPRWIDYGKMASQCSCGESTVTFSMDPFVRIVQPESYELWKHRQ
LMNA splice mod – LMNA splicing modulation | HeLa LMNA splicing GFP/RFP minigene ratio, 48 h | Potency, µM (titrated, usually from 46.1 µM), for inactives: at the highest dose ratio change, negative = inhibition, actives largely listed as inhibitors | hit rate 0.01% among 200,000; active means well fitted inhibition curve with a large enough effect in the signal ratio, with a control signal flat, not every such curve was filed as active; inconclusive means small, poorly fitted or top-dose-only effect, or effect the other way, or a change in a side signal; the % refers to the signal ratio; further: on the % scale 0 is the no-effect control and ±100 the full control effect
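S3 HeLa stable clones carrying a lamin A-EGFP splicing minigene plus DsRed2 were seeded at 600 cells/well in Opti-MEM with 2% FBS, pin-dosed and incubated 48 h at 37°C. Acumen cytometry (488 nm) gave the GFP/RFP total-intensity ratio.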
Numbers without * were called inactive; ? = inconclusive; / = no result given; ! = not active in a repeat; [ ] = remark or other dose. Most compounds without a hit are left out; they make up all but 9.2% or so of the library. Unless noted, the call rests on the fitted dose curve; in most records, active means well fitted inhibition curve with a large enough effect (not every such curve was filed as active); inconclusive means small, poorly fitted or top-dose-only effect, or another doubt; inactive means no such curve, though single readings can be large or run the other way. Potency means the concentration at half of the fitted maximal effect.

SMILES	HPGD block	HTT cytoprotect	HttQ103 aggreg	ALDH1A1 block	JMJD2E inh	LMNA splice mod
COc1ccc(NC(=O)c2ccc(Cc3ccc(C)cc3)o2)cc1	?	-0.6%[10 µM]	-7.7%	25.1µM*	3.6%	?
O=C(CNC(=O)C(c1ccccc1)c1ccccc1)N/N=C\c1cccc(O)c1	/	10.5%[10 µM]	-5.3%[9.22 µM]	/	2.3%	/
CCc1ccc(NC(=O)c2ccc(CN3CC(=O)N4CCCCC4C3=O)cc2)cc1 (stereo unspecified)	/	/	/	/	/	-9.5%[46 µM]
CN1CCc2cc(Cl)c(O)cc2C(c2ccccc2)C1 (stereo unspecified)	-12.1%	/	/	-4.2%	4.0%	?
CC(C)N(Cc1cc2ccccc2[nH]c1=O)C(=O)c1ccco1	/	-28.2%	6.7%	17.8µM*	?	/
C[N+]1(C)CCC[C@H]1C(=O)[O-]	6.4%	4.6%[40.3 µM]	/	6.3%[20.9 µM]	-5.7%[25.5 µM]	-10.3%
COc1ccc(S(=O)(=O)NCC2CCCN(C(=O)C3CCCC3)C2)cc1 (stereo unspecified)	/	11.5%[10 µM]	3.3%[9.22 µM]	3.55µM*	8.9%	0.4%[46 µM]
CCN(CC)c1ccc(S(=O)(=O)N2CCOCC2)cc1NC(=O)CN1CCN(Cc2ccccc2)CC1	/	6.5%[10 µM]	17.3%[9.22 µM]	/	28.2µM*	/
COc1cccc(NC(=O)N2CCN3CCCCC3C2)c1 (stereo unspecified)	/	/	/	/	/	9.7%[46 µM]
O=c1cc(N2CCCCC2)c(-c2ccccc2)nn1Cc1cccc(Cl)c1	-18.8%	-95.0%	?	22.4µM*	5.2%	?
COc1ccccc1Cn1c(CNS(=O)(=O)c2ccccc2Cl)nc2cccnc21	/	/	/	/	/	0.8%[46 µM]
CO[C@H]1COC(=O)CCC[C@H](C)[C@H](OC)COC(=O)C/C=C\[C@@H]1C	/	-10.1%[10 µM]	/	6.4%[13.5 µM]	/	/
CCN1CCCc2cc(CN(CCN3CCOCC3)C(=S)Nc3ccccc3OC)ccc21	/	-22.4%	-5.4%[9.22 µM]	?	-22.9%	?
CCn1c(SCC(=O)Nc2nonc2C)nnc1-c1ccco1	?	-30.5%	10.6%	14.1µM*	5.5%	1.5%
NNC(=O)c1cc2cc3ccccc3nc2s1	/	-59.7%	-18.2%	20µM*	?	/
CC1CCCCN1c1ncnc(N)c1[N+](=O)[O-] (stereo unspecified)	/	10.8%	10µM*	-12.7%	-0.2%	?
O=C(/C=C/c1ccco1)NCCCN1CCOCC1	/	16.3%[10 µM]	0.6%[9.22 µM]	?	-0.7%	/
Cc1ccc(/C(C#N)=C\c2cn(C)c3ccccc23)cc1	-5.4%	-3.0%[1.9 µM]	9.2%	1.1%	9.2%	?
CC(/C=N/n1c(-c2ccc(Cl)cc2)n[nH]c1=S)=C\c1ccco1	/	3.3%[10 µM]	2.5%[9.22 µM]	28.2µM*	-4.3%	?
CC(C)CO/N=C1/C[C@@H](O)[C@@H](O)[C@@H]2[C@H]3C(=O)N(c4ccc(F)cc4F)C(=O)[C@@H]3CC[C@@H]12	/	2.5%[10 µM]	/	-3.3%[13.5 µM]	/	/
CCc1nc(NCCN2CCOCC2)c2oc3ccccc3c2n1	-16.3%	-19.7%[0.074 µM]	-4.6%	0.891µM*	-1.2%	6.3%
NC/C=C\C(=O)O	-9.0%	?	/	-4.7%	-11.9%	?
CCOC(=O)c1cnc(-n2nc(C)cc2C)nc1NC	?	-44.9%	18.1%	?	?	-0.6%
Cc1cccc(S(=O)(=O)N2CCC(CO)(Cc3ccccc3)CC2)c1	/	14.1%[10 µM]	16.4%[9.22 µM]	20µM*	-19.6%	-4.0%[46 µM]
C/C(=N\NC(=O)C(=O)N/N=C(\C)c1cccc(O)c1)c1cccc(O)c1	/	-30.7%	11.7%[9.22 µM]	3.3%	89.9%	-21.7%[9.22 µM]
SMILES	HPGD block	HTT cytoprotect	HttQ103 aggreg	ALDH1A1 block	JMJD2E inh	LMNA splice mod
COC(=O)c1c(-c2cccs2)csc1NC(=O)c1ccc(C(C)C)cc1	/	/	/	/	/	-27.2%[46 µM]
O=[N+]([O-])c1cccc2c[nH]nc12	31.6µM*	-58.4%[1.9 µM]	/	-15.3%	35.5µM*	/
O=C(c1sc2cc([N+](=O)[O-])ccc2c1Cl)N1CCOCC1	15.8µM*	3.8%[10 µM]	-5.4%	-1.5%	-13.0%	-15.2%
COC(=O)c1cc(=O)[nH]c(=O)[nH]1	-7.3%	1.5%[10 µM]	/	-2.7%[13.5 µM]	/	/
COc1ccc(C(=O)O/N=C/c2c(C(F)(F)F)nn(C)c2SCc2ccccc2Cl)cc1	-14.5%	-93.1%	10µM*	-2.7%	11.4%	-17.5%
CCN(c1cccc(C)c1)S(=O)(=O)c1ccc(OC)c([N+](=O)[O-])c1	/	2.2%[10 µM]	-6.9%[9.22 µM]	25.1µM*	3.8%	28.9%[46 µM]
Cc1nn(Cc2ccc(Cl)cc2Cl)c(C)c1NC(=O)c1nn(C)cc1Cl	-5.8%	-3.4%	-2.4%	4.1%	-4.8%	13.4%
Cc1cccc(NNC(N)=S)c1	/	-6.0%	6.3%[9.22 µM]	8.91µM*	-2.5%	/
CC(C)NC(=O)COc1ccc(OCc2ccccc2)cc1	/	9.8%[10 µM]	6.0%	2.2%	1.7%	-32.1%[46 µM]
OCCC1CN(Cc2cccn2-c2ccccn2)CCN1C1CCCCC1 (stereo unspecified)	/	4.2%[10 µM]	-6.6%[9.22 µM]	3.0%	-3.7%	/
CC(NC(=O)OCc1ccccc1)C(=O)N1CC(O)CC1C(=O)O (stereo unspecified)	-0.9%	0.1µM*	/	3.4%	4.7%	?
CCOc1ccc(/C=C/C2=CC(C)(C)NC(=S)N2)cc1	/	/	19.6%	12.6µM*	-12.2%	/
C/C(=N\NC(N)=O)C1(C)CCCCC1	-9.6%	10.4%	-14.2%[9.22 µM]	25.1µM*	-4.1%	13.6%
CCc1ccc(C(=O)CSc2nc3cc(S(=O)(=O)N4CCOCC4)ccc3n2CC)cc1	-23.4%	12.5%[10 µM]	8.3%	28.2µM*	3.6%	?
COC(=O)[C@@]1(Cc2ccc(OC)cc2)[C@@H]2[C@@H](CC(=O)[C@H]2CC(=O)C(=O)N(C)C)CN1C(=O)c1ccccc1	-4.7%	?	?	17.6%	-12.5%	1.8%
CC1CCC(NC(=O)c2ccc3c(c2)N(Cc2cccc(Cl)c2)C(=O)c2ccccc2S3(=O)=O)CC1 (stereo unspecified)	/	/	/	/	/	12.9%[46 µM]
CCOC(=O)c1sc(NC(=O)C2C3C=CC(C3)C2C(=O)O)nc1C (stereo unspecified)	-15.9%	-4.6%	-7.2%	0.501µM*	-0.5%	12.2%
Clc1ccc(-c2nnc3sc(Cc4cccs4)nn23)c(Cl)c1	?	-23.5%	-16.7%	?	1.1%	-12.6%
COc1ccc(-c2[nH]c3c(c2-c2c(-n4cccc4)n(C)c(=O)[nH]c2=O)c(=O)[nH]c(=O)n3C)cc1F	/	/	/	/	/	5.0%[46 µM]
C=CCn1c(=S)[nH]c2scc(-c3ccc(C)o3)c2c1=O	/	-5.1%[10 µM]	22.4µM*	?	7.9%	-12.3%[46 µM]
Cc1cc(/C=N/n2c(COc3ccccc3)nc3ccccc3c2=O)c(O)c([N+](=O)[O-])c1	?	40.9%[10 µM]	10µM*	0.4%	?	?
Oc1cc2c(cc1O)[C@@H](c1ccccc1)CNCC2	20µM*	/	-15.8%	3.2%	13.4%	10.8%
O=C(O)/C(=C/c1ccco1)c1ccccc1	/	/	16.6%	-0.5%	-5.8%	-0.4%[46 µM]
